From PubChem BioAssay (Tox21)
Where “and” joins values, the source holds several entries; their conditions need not be identical. Identical values can stand only once. Values without a mark were called inactive. Results filed as inconclusive are left out. A call without a number means that no potency is given here. Calls of active or inactive are those of the source. Calls come from the whole dose curve; as a rule, active = well fitted curve in the direction sought with a large enough effect in the repeat runs; inconclusive = weak or mixed curves; inactive = no such curve, though single readings can be large; an effect the other way counts as inactive or inconclusive.

What was measured:
[1] = Human pregnane X receptor (PXR) small molecule agonists, qHTS cell viability counter screen (AID 1346977); note: nearly all actives have a fitted effect of over 50% in size
Procedure, shortened: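 PXR-Luc HepG2 cells (2,000/well, 5% charcoal-stripped FBS) preincubated 5 hr, then exposed to compounds 24 hr at 37 C. Viability read in the same wells by CellTiter-Fluor fluorescence, reagent added at 23 hr, 1 hr incubation.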

[2] = Caspase-3/7 induction in HepG2 cells by small molecules, qHTS assay (AID 1346978); note: nearly all actives have a fitted effect of over 15% in size
Procedure, shortened: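 Wild-type HepG2 cells, 2,000/well, settled 5 hr at 37 C and 5% CO2, then compound-treated for 17 hr; caspase-3/7 activity read by luminescent Caspase-Glo 3/7 after 30 min at room temperature.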

[3] = Caspase-3/7 induction in CHO-K1 cells by small molecules, qHTS cell viability counter screen (AID 1346979); note: nearly all actives have a fitted effect of over 35% in size
Procedure, shortened: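 Wild-type CHO-K1 cells (1,500/well) treated with compound after 5 h plating; after 16 h at 37C, viability read as CellTiter-Fluor fluorescence following 1 h reagent incubation, in the same wells as the caspase read.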

[4] = Caspase-3/7 induction in CHO-K1 cells by small molecules, qHTS assay (AID 1346980); note: nearly all actives have a fitted effect of over 15% in size
Procedure, shortened: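 Wild-type CHO-K1 cells exposed to compounds for 17hr at 37 C, 5% CO2. Caspase-3/7 activity then measured by Caspase-Glo 3/7 luminescence after 30min at room temperature.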

[5] = Caspase-3/7 induction in HepG2 cells by small molecules, qHTS cell viability counter screen (AID 1346981); note: series mostly up to about 92 µM; nearly all actives have a fitted effect of over 30% in size
Procedure, shortened: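 The parent HepG2 line is plated at 2,000 cells per well and rested 5 hr before compound pinning from DMSO stocks. Following a 16-hr treatment at 37 C, a fluorogenic live-cell substrate (CellTiter-Fluor) reports viability after 1 hr.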

[6] = target: Nuclear receptor subfamily 1 group I member 2 (Homo sapiens) (UniProt O75469); experiment: Human pregnane X receptor (PXR) small molecule agonists, qHTS assay (AID 1346982); note: nearly all actives have a fitted effect of over 35% in size; note: potency is the fitted concentration of half-maximal effect
Nuclear receptor subfamily 1 group I member 2 (Homo sapiens), sequence (O75469 whole entry, looked up): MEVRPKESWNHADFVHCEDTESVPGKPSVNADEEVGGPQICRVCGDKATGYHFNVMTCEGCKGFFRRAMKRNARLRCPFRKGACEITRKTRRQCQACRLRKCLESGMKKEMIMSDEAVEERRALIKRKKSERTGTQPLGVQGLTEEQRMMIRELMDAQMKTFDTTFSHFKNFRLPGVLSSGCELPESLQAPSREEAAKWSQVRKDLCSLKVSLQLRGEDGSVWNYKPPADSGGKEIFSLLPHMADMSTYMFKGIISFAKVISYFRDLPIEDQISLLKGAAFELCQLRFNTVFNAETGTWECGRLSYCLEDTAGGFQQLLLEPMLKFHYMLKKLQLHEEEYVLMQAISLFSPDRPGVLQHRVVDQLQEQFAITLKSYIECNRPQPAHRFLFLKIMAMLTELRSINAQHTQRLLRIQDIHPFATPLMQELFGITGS
Procedure, shortened: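 After plating in 5% charcoal-stripped FBS and a 5 hr rest, PXR-Luc HepG2 cells received compounds in DMSO. Following 24 hr at 37 C, ONE-Glo was added and light output read.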

[7] = target: Nuclear receptor subfamily 1 group I member 2 (Rattus norvegicus) (UniProt Q9R1A7); experiment: Rat pregnane X receptor (rPXR) activation by small molecules, qHTS assay (AID 1346983); details: rPXR luciferase reporter cells, One-Glo luminescence, 24 h; max activation: stronger effect = higher value; note: nearly all actives have a fitted effect of over 20% in size
Nuclear receptor subfamily 1 group I member 2 (Rattus norvegicus), sequence (Q9R1A7 whole entry, looked up): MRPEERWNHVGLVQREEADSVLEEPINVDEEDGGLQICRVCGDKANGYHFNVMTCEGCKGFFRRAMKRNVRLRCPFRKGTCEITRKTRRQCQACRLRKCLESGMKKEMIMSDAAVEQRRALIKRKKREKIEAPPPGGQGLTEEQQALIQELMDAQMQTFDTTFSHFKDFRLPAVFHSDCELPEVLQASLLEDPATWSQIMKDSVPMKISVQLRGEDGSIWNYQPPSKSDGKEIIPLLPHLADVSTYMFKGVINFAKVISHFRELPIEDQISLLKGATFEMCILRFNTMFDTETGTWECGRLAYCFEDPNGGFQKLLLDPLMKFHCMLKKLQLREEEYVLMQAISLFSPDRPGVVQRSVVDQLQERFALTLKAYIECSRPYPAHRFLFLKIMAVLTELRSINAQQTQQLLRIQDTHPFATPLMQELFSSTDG
Procedure, shortened: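 Cell-based rPXR activation assay: rPXR cells, 2,000 per well, rested 5hr at 37 C, then exposed to compounds in DMSO for 24 hr at 37 C. Luciferase activity read by One-Glo luminescence after 30 min at room temperature.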

[8] = target: Nuclear receptor subfamily 1 group I member 2 (Homo sapiens) (UniProt O75469); experiment: CYP3A4 induction through human pregnane X receptor (PXR) by small molecules, qHTS assay (AID 1346984); note: nearly all actives have a fitted effect of over 40% in size
Procedure, shortened: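 Human PXR activation is tracked via CYP3A4 promoter-luciferase in DPX-2 (HepG2) cells. Compounds treat cells for 24hr at 37C, and luminescence is read after One-Glo.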

[9] = target: Nuclear receptor subfamily 1 group I member 2 (Homo sapiens) (UniProt O75469); experiment: Human pregnane X receptor (PXR) activation by small molecules, qHTS assay (AID 1346985); note: nearly all actives have a fitted effect of over 40% in size
Procedure, shortened: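 DPX-2 cells (HepG2 co-transfected with a PXR response element and a CYP3A4-promoter luciferase construct) were seeded at 2,000 per well, rested 5 hr at 37C, then exposed to DMSO-dissolved compounds for 24 hr. Activation was read as luciferase luminescence.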

[10] = target: Cytochrome P450 2D6 (Homo sapiens) (UniProt P10635); experiment: Cytochrome P450 Family 2 Subfamily D Member 6 (CYP2D6) small molecule antagonists: luciferase reporter qHTS assay (AID 1671196); note: nearly all actives have a fitted effect of over 50% in size; note: potency is the fitted concentration of half-maximal effect
Cytochrome P450 2D6 (Homo sapiens), sequence (P10635 whole entry, looked up): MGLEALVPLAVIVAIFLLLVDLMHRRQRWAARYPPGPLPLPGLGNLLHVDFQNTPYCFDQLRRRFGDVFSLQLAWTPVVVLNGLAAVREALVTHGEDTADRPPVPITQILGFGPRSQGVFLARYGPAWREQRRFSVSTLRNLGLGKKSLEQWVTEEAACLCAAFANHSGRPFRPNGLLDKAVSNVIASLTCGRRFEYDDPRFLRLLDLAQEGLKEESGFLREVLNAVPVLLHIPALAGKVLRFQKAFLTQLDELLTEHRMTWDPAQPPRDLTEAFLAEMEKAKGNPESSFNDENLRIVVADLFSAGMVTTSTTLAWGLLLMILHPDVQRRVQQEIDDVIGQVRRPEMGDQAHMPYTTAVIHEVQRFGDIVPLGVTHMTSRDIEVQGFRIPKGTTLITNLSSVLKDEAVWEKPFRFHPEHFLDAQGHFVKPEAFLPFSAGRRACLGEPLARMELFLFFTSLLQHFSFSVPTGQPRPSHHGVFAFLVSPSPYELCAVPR
Procedure, shortened: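 Quantitative HTS of Tox21 chemicals against CYP2D6 using a luminescent proluciferin substrate. After NADPH addition, 1 h room-temperature reaction; luminescence recorded 20 min post detection reagent.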

O=S1(=O)N=C(O)c2ccccc21
Potency [1]: inactive | outcome [2]: inactive | Potency [3]: inactive | Potency [4]: inactive

O=C1CCCCCO1
Potency [1]: inactive | outcome [2]: inactive | Potency [3]: inactive | Potency [4]: inactive | Potency [5]: inactive | Potency [6]: inactive

CCCC(C)C
Potency [1]: inactive | outcome [2]: inactive | Potency [3]: inactive | Potency [4]: inactive | Potency [5]: inactive

Cc1cc(CC(=O)O)c(C)n1-c1ccc(Cl)cc1
Potency [1]: inactive | outcome [2]: inactive | Potency [3]: inactive | Potency [4]: inactive | Potency [5]: inactive | Potency [6]: inactive | max activation [7]: 0.177% | Potency [8]: inactive

C1CCC2OC2C1 (stereo not given)
Potency [1]: inactive | outcome [2]: inactive | Potency [3]: inactive | Potency [4]: inactive | Potency [5]: inactive | Potency [6]: inactive

C1=Cc2ccccc2C1
Potency [1]: inactive | outcome [2]: inactive | Potency [3]: inactive | Potency [4]: inactive | Potency [5]: inactive | Potency [6]: inactive

CCCCCCCCCCCCCCCC(=O)OC/C=C(C)/C=C/C=C(C)/C=C/C1=C(C)CCCC1(C)C
Potency [1]: inactive | outcome [2]: inactive | Potency [3]: inactive | Potency [4]: inactive | Potency [5]: inactive | Potency [6]: 24.3 µM (active)

Nc1nc(CC(=O)O)cs1
Potency [1]: inactive | outcome [2]: inactive | Potency [3]: inactive | Potency [4]: inactive | Potency [5]: inactive | Potency [6]: inactive

CC(C)c1ccc2c(C(C)C)cc(C(C)C)c(S(=O)(=O)O)c2c1
Potency [1]: inactive | outcome [2]: inactive | Potency [3]: inactive | Potency [4]: inactive | Potency [5]: inactive | Potency [6]: 25.2 µM (active)

CCCCCCCCCO
Potency [1]: inactive | outcome [2]: inactive | Potency [3]: inactive | Potency [4]: inactive | Potency [5]: inactive | Potency [6]: inactive

CC(=O)OC/C=C/c1ccccc1
Potency [1]: inactive | outcome [2]: inactive | Potency [3]: inactive | Potency [4]: inactive | Potency [5]: inactive | Potency [6]: inactive

Cc1ccc(C)o1
Potency [1]: inactive | outcome [2]: inactive | Potency [3]: inactive | Potency [4]: inactive | Potency [5]: inactive | Potency [6]: inactive

CC(=O)Nc1ccc(/C=N/NC(N)=S)cc1
Potency [1]: inactive | outcome [2]: inactive | Potency [3]: inactive | Potency [4]: inactive | Potency [5]: inactive | Potency [6]: inactive | max activation [7]: -4.57% and -9.49% | Potency [8]: inactive | Potency [9]: inactive

CN(C)CCCNCCCN
Potency [1]: inactive | outcome [2]: inactive | Potency [3]: inactive | Potency [4]: inactive | Potency [5]: inactive | Potency [6]: inactive | Potency [10]: 70.7 µM (active)

C=CC(C)(CCC=C(C)C)OC(=O)c1ccccc1 (stereo not given)
Potency [1]: inactive | outcome [2]: inactive | Potency [3]: inactive

CCOc1nc2cccc(C(=O)O)c2n1Cc1ccc(-c2ccccc2-c2nn[nH]n2)cc1
Potency [1]: inactive | outcome [2]: inactive | Potency [3]: inactive | Potency [4]: inactive | Potency [5]: inactive | Potency [6]: inactive | max activation [7]: -0.587%

SC1CCCC1
Potency [1]: inactive | outcome [2]: inactive | Potency [3]: inactive | Potency [4]: inactive | Potency [5]: inactive | Potency [6]: inactive | Potency [10]: inactive

O=C(O)Cc1sc(-c2ccccc2)nc1-c1ccc(Cl)cc1
Potency [1]: inactive | outcome [2]: inactive | Potency [3]: inactive | Potency [4]: inactive | Potency [5]: inactive | Potency [6]: inactive | max activation [7]: 0.948% | Potency [8]: inactive | Potency [9]: inactive | Potency [10]: inactive

CC(C)CCCC(C)CCO (stereo not given)
Potency [1]: inactive | outcome [2]: inactive | Potency [3]: inactive | Potency [4]: inactive | Potency [5]: inactive | Potency [6]: inactive

O=C(O)C1CCC(C(=O)O)CC1 (stereo not given)
Potency [1]: inactive | outcome [2]: inactive | Potency [3]: inactive | Potency [4]: inactive | Potency [5]: inactive | Potency [6]: inactive

CCCCCCCCCCCCCCC1CO1 (stereo not given)
Potency [1]: inactive | outcome [2]: inactive | Potency [3]: inactive | Potency [4]: inactive | Potency [5]: inactive | Potency [6]: inactive | Potency [10]: inactive

CC(C(=O)O)c1ccc(C(=O)c2ccccc2)s1 (stereo not given)
Potency [1]: inactive | outcome [2]: inactive | Potency [3]: inactive | Potency [4]: inactive | Potency [5]: inactive | Potency [6]: 15 µM (active) | max activation [7]: 13.7% | Potency [8]: inactive | Potency [10]: inactive

Cc1ncsc1CCO
Potency [1]: inactive | outcome [2]: inactive | Potency [3]: inactive | Potency [4]: inactive | Potency [5]: inactive | Potency [6]: inactive

CC(=O)/C(C)=C/C1C(C)=CCCC1(C)C (stereo not given)
Potency [1]: inactive | outcome [2]: inactive | Potency [3]: inactive | Potency [4]: inactive | Potency [5]: inactive | Potency [6]: inactive | Potency [10]: inactive

CCCCCCCCC(CO)CCCCCC (stereo not given)
Potency [1]: inactive | outcome [2]: inactive | Potency [3]: inactive | Potency [4]: inactive | Potency [5]: inactive | Potency [6]: inactive

Cn1c(N)nc2nc[nH]c2c1=O
Potency [1]: inactive | outcome [2]: inactive | Potency [3]: inactive | Potency [4]: inactive | Potency [5]: inactive | Potency [6]: inactive

N#CCCNCCC#N
Potency [1]: inactive | outcome [2]: inactive | Potency [3]: inactive | Potency [4]: inactive | Potency [5]: inactive | Potency [6]: inactive | Potency [10]: inactive

CC[C@H](C)[C@H](N)C(=O)O
Potency [1]: inactive | outcome [2]: inactive | Potency [3]: inactive | Potency [4]: inactive | Potency [5]: inactive | Potency [6]: inactive | max activation [7]: -0.0819% | Potency [8]: inactive | Potency [9]: inactive | Potency [10]: inactive

Cc1cc(NC(=O)C(=O)O)cc(C)c1Oc1ccc(O)c2c1CCC2
Potency [1]: inactive | outcome [2]: inactive | Potency [3]: inactive | Potency [4]: inactive | Potency [5]: inactive | Potency [6]: inactive
